Compound activity as filed in PubChem.
DT40 TDP1 no CPT: qHTS for Inhibitors of human tyrosyl-DNA phosphodiesterase 1 (TDP1): qHTS in cells in absence of CPT; DT40 Tdp1-/- hTDP1 cells, no CPT, ATP luminescence, 48 h; hit rate 15% among 420,000; Potency, µM (series often up to 46.2 µM), without a hit: top-dose activity change, negative = growth inhibition, actives largely listed as inhibitors; note: nearly all actives have a fitted effect of over 55% in size
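No-CPT arm: Tdp1-/-;hTDP1 DT40 cells (400/well) plus compounds, incubated ≥48 hr at 37 °C. Readout CellTiter-Glo luminescence.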
KB-3-1 cytotox: kills parental KB-3-1 adenocarcinoma cells; KB-3-1 viability, CellTiter-Glo ATP luminescence, 72 h; Potency, µM (highest dose often 46.1 µM), usual class: cytotoxic; hit rate 1.4% among 400,000; note: nearly all actives have a fitted effect of over 60% in size
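Luminescent ATP read-out (CellTiter-Glo) measures survival of drug-naive KB-3-1 cells after 72 h compound exposure at 37 °C. Titration series was screened from lowest to highest concentration, with DMSO vehicle plates as background controls.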
HT1080 IDH1KD tx: toxicity to HT-1080 IDH1 knockdown cells (counter line); HT-1080 IDH1 knockdown viability, ATP luminescence, 48 h; Potency, µM (titrated, usually from 46.1 µM), without a hit: top-dose activity, negative = toxicity, most hits filed as cytotoxic; hit rate 2% among 360,000; AID 686971;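 note: 0% = DMSO wells and -100% = cell-free medium wells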
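% activity derives from luminescence (CellTiter-Glo), normalised to DMSO and no-cell wells. HT-1080-IDH1KD cells, 750/well, had 48 h compound exposure at 37 °C.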
HT1080NT lethal: kills 2HG-producing HT-1080-NT fibrosarcoma cells | HT-1080-NT fibrosarcoma viability, CellTiter-Glo ATP luminescence, 48 h | Potency, µM (titrated, usually from 46.1 µM), inactives show at the top dose activity, negative = less viability, hits mostly cytotoxic | hit rate 1.6% among 360,000 | AID 686970;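 note: NT is the 2HG producing partner of a matched IDH1 knockdown line; 0% = DMSO-treated cells and -100% = media-only wells without cells; nearly all actives have a fitted effect of over 55% in size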
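Viability of the 2HG-overproducing fibrosarcoma line after 48 hours of compound exposure at 37 degrees C was determined by luminescence with CellTiter-Glo, and concentration-effect curves were then fitted and categorized.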
KB-V1 MDR tox: kills drug-selected multidrug resistant KB-V1 cells | hit rate 3.4% among 400,000 | Potency, µM (titrated, usually from 46.1 µM), hits mostly cytotoxic | KB-V1 MDR cells viability, CellTiter-Glo, 72 h; note: nearly all actives have a fitted effect of over 60% in size
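KB-V1, DMEM (no phenol red) + 10% FBS; cpd pin-transferred, titration series; 72 h, 37 degrees C; CellTiter-Glo, luminescence. Data normalized, curve-fit.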
DT40 TDP1 CPT: growth inhibition of DT40 Tdp1-/-;hTDP1 cells with camptothecin (screen for TDP1 inhibitors). chicken DT40 Tdp1-/-;hTDP1 cells + 20 nM CPT, ATP luminescence, 48 h. hit rate 12% among 420,000. AID 686979. Potency, µM (highest dose often 46.2 µM), inactives show at the highest dose activity change, negative = growth inhibition, most hits filed as inhibitors; note: nearly all actives have a fitted effect of over 55% in size
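Chicken DT40 Tdp1-/- cells complemented with human TDP1, 400 cells/well, exposed to compounds plus 20 nM camptothecin for at least 48 h at 37 C; viability read as ATP content by CellTiter-Glo luminescence.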
Active calls of the source: *; i = inactive; ? = inconclusive; nt = no result shown; ! = a repeat was not active. In the library only some 19% were active in any assay of this set; here they are far more common. Calls come from the whole dose curve; as a rule, active = well fitted curve in the direction sought with a large enough effect; inconclusive = small, poorly fitted or top-dose-only effect, or another doubt; inactive = no such curve, though single readings can be large; an effect the other way counts as inactive or inconclusive. Unless noted, % is set by controls: 0 for no effect and ±100 for the full control effect; potency is the fitted concentration of half-maximal effect.

SMILES	DT40 TDP1 no CPT	KB-3-1 cytotox	HT1080 IDH1KD tx	HT1080NT lethal	KB-V1 MDR tox	DT40 TDP1 CPT
CCN(CC)C(=O)c1sc2c(c1C)c(=O)n(-c1ccc(Cl)c(Cl)c1)c(=O)n2CC(=O)Nc1cccc(OC)c1	-7.8%	i	nt	nt	i	-20.9%
c1ccc(Oc2nc(N3CCOCC3)nc(N3CCOCC3)n2)cc1	-22.4%	i	-8.4%	2.1%	?	?
CC1=C(C(=O)N(C)C)CC(CC(=O)NCc2cccc3ccccc23)C(=O)N1Cc1ccc(F)cc1 (centres undefined)	?	i	5.2%	0.7%	i	-6.8%
COc1ccc(-c2noc(-c3ccc(NCCc4ccccc4)c([N+](=O)[O-])c3)n2)cc1	-6.7%	i	nt	nt	i	-3.2%
CCCCc1nn2c(=O)cc(COC(=O)COc3ccc(C)cc3)nc2s1	3.5%	i	nt	nt	i	-14.3%
CCCn1ccc2c(OCC(=O)NCc3ccccc3Cl)cccc2c1=O	23.1µM*	i	nt	nt	i	?
CCc1cccc(NC(=O)COC(=O)c2c(C)nn(-c3ccccc3)c2C)c1	?	i	0.1%	-0.9%	i	-26.8%
Cc1ccc(NC(=S)NCCc2c[nH]c3ccccc23)cc1	23.1µM*	i	?	-13.2%	i	?
O=C(CCSc1ccc(Cl)cc1)c1ccco1	2.06µM*	i	0.2%	-0.2%	?	2.06µM*
CCOc1ccc(CCNC(=O)c2cc3sc(Cl)cc3n2C)cc1OCC	?	?	-21.5%	-20.6%	i	?
O=C(O)/C(=C\c1ccc(Cl)cc1)c1ccc(F)cc1	-3.0%	i	8.8%	3.5%	i	2.6%
O=C(CSc1n[nH]c(=O)[nH]c1=O)N/N=C/c1ccccc1O	-3.4%	i	14.9%	19.2%	i	13µM*
COc1cc(Nc2nc(SCC(=O)c3ccc(Cl)c(Cl)c3)nc3ccccc23)cc(OC)c1	0.651µM*	nt	nt	nt	nt	1.3µM*
CN1C2C(Br)CCCCN2c2ccc(F)cc2S1(=O)=O (centres undefined)	-22.8%	i	12.8%	4.7%	i	-4.4%
O=C(Nc1ccc2nccnc2c1)Nc1ccccc1Cl	14.6µM*	i	1.4%	11.4%	i	18.4µM*
COc1ccnc(CSC(N)=Nc2ccccc2OC)c1	12.6µM*	?	-6.3%	?	?	?
Cc1ccc(NC(=O)C2=CC(c3ccc(C)cc3)=NS(=O)(=O)N2C)cc1	?	i	-16.1%	-1.1%	i	?
N=C(N)S/C=C\C(=O)O	16.4µM*	nt	nt	nt	nt	16.4µM*
COC(=O)c1ccc(CSc2nnc(CS(=O)Cc3ccc(Br)cc3)n2-c2ccccc2)cc1 (centres undefined)	13µM*	i	-22.5%	-21.7%	?	7.31µM*
CCCCCCn1c(N2CCN(c3ccccc3)CC2)nc2c1c(=O)[nH]c(=O)n2C	?	?	?	-15.5%	?	23.1µM*
Nc1cc(Cc2ccccc2)ccc1O	?	i	-3.7%	-0.1%	18.4µM*	23.1µM*
CCCCCCCCCCCCCCCCCCc1ccc(C(=O)/C=C/C(=O)O)cc1	-15.8%	nt	nt	nt	nt	0.6%
CC(C)n1c(=O)c2ccccc2n1Cc1cn(C2CCCC2)nn1	-7.9%	i	0.9%	?	i	-5.2%
CCOc1ccc(NC(=O)CSc2ccc3nnc(-c4cccnc4)n3n2)cc1	?	i	6.6%	29.1%	i	-11.8%
O=C(Nc1ccccc1)c1cccc(NC(=O)c2ccco2)c1	-27.9%	i	1.9%	-9.6%	?	9.1%
SMILES	DT40 TDP1 no CPT	KB-3-1 cytotox	HT1080 IDH1KD tx	HT1080NT lethal	KB-V1 MDR tox	DT40 TDP1 CPT
c1ccc(COc2cccc(-c3cc4nc(NCc5cccs5)ccn4n3)c2)cc1	?	?	7.31µM*	?	?	?
CCOC(=O)c1cccc(NC(=O)CSc2nnc(COc3ccccc3)n2CC)c1	-14.4%	i	-4.7%	5.0%	11.6µM*	-25.0%
COC(=O)CCCCCn1c(-c2ccccc2)cn2c3c(=O)n(C)c(=O)n(C)c3nc12	?	i	nt	nt	i	-17.5%
CCNc1nc(NCC)nc(SCCOc2ccc(C)cc2)n1	18.4µM*	?	?	-12.8%	?	20.6µM*
O=C(OCc1ccc(F)cc1)c1cc(S(=O)(=O)N2CCCCC2)ccc1N1CCOCC1	11.6µM*	?	-3.6%	-5.8%	?	29.1µM*
COc1ccc(OC(C)C(=O)Nc2ccc([N+](=O)[O-])cc2)cc1 (centres undefined)	20.6µM*	i	-22.0%	-18.0%	?	?
Cc1ccnc(NC(=O)c2ccc(S(=O)(=O)NCc3ccco3)cc2)c1	?	?	?	?	?	20.6µM*
Cc1ccc(N(C)C(=O)Cn2nc(Cc3ccncc3)c3ccccc3c2=O)cc1C	-25.0%	nt	nt	nt	nt	-26.7%
COc1ccc(CCNC(=O)c2ccc3c(c2)N(Cc2ccccc2Cl)C(=O)c2ccccc2S3)cc1OC	7.31µM*	nt	nt	nt	nt	6.51µM*
Cc1ccc(SC[C@H](C)CN2CC[C@H](C)CCC2=O)cc1	17.8µM*	?	7.1%	-1.1%	18.4µM*!	12.6µM*
CCOc1ccccc1NC(=O)CCNC(=O)Cn1ccc2ccccc2c1=O	-11.9%	i	8.2%	22.8%	i	-14.2%
